Values joined by “and” are separate entries in the source; they are usually repeats but may differ in a detail not shown here. Identical values can stand only once. Inconclusive results are not listed. Entries that show only a call come without a potency. A structure can be active in one record and inactive in another. Active and inactive are the calls of the source. Unless noted, calls follow the shape of the full dose curve.
Key:
[1] = Nuclear factor erythroid 2-related factor 2/antioxidant responsive element (Nrf2/ARE) small molecule agonists: qHTS cell viability counter screen in human keratinocytes (AID 1919968; active = well fitted curve in the direction sought with a large enough effect in the repeat runs; an effect the other way counts as inactive or inconclusive; also: nearly all actives have a fitted effect of over 55% in size; also: potency is read from the fitted curve at half-maximal effect)
How it was run: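 Seed 1,500 KeratinoSens cells per well, then incubate 5 h at 37 C/5% CO2. Add compounds in DMSO and incubate 23 h. Add CellTiter-Fluor, wait 1 h and read fluorescence.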

[2] = Nuclear factor erythroid 2-related factor 2/antioxidant responsive element (Nrf2/ARE) small molecule agonists: luciferase reporter gene qHTS assay in human keratinocytes (AID 1919969); also: nearly all actives have a fitted effect of over 35% in size; also: potency is read from the fitted curve at half-maximal effect
[3] = target: Gonadotropin-releasing hormone receptor (Homo sapiens) (UniProt P30968); experiment: Human gonadotropin-releasing hormone receptor (GnRHR) small molecule agonists, calcium flux assay in GnRHR-HEK293 cells (AID 1920063); also: nearly all actives have a fitted effect of over 35% in size; also: potency is read from the fitted curve at half-maximal effect
How it was run: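 Cells: HEK293 stably expressing human GnRHR. Steps: overnight (18 h) culture, 1 h calcium dye loading at 37 C, compound addition, kinetic fluorescence read at 480/540 nm. Each compound tested at 15 concentrations in triplicate.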

[4] = target: KiSS-1 receptor (Homo sapiens) (UniProt Q969F8); experiment: Human kisspeptin (KISS1R) small molecule agonists, calcium flux assay in KISS1R-HEK293 cells (AID 1920064; active = well fitted curve in the direction sought with a large enough effect in the repeat runs; an effect the other way counts as inactive or inconclusive)
How it was run: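 Cells plated and incubated 18 h; dye added, 1 h at 37 C; compounds in DMSO pinned in; signal read at 480/540 nm every second for 3 min. Each compound tested at 15 concentrations in triplicate.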

[5] = p53 small molecule agonists, cell-based qHTS assay with human liver microsomes: qHTS cell viability counter screen (AID 1963579); also: nearly all actives have a fitted effect of over 45% in size; also: potency is read from the fitted curve at half-maximal effect
How it was run: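 Seed p53RE-bla cells at 4,000 per well; incubate 5 h at 37 C; add compound, human liver microsomes and NADPH; incubate 16 h at 37 C; add CellTiter-Glo; after 30 min at room temperature, read luminescence.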

[6] = p53 small molecule agonists, cell-based qHTS assay with rat liver microsomes: qHTS cell viability counter screen (AID 1963580); also: nearly all actives have a fitted effect of over 45% in size
How it was run: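 HCT-116 p53RE-bla, 4,000 cells/well, 5 h pre-incubation; cpd + rat liver microsomes 0.5 mg/mL + NADPH 0.5 mg/mL (final); 16 h, 37 C; CellTiter-Glo, 30 min RT; luminescence.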

[7] = cAMP Responsive Elements (CRE) small molecule agonists, cell-based qHTS assay (AID 1963590)
How it was run: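 Agonist mode qHTS in CRE-bla HEK 293T cells: compounds dosed from DMSO for 3 h at 37 C/5% CO2, followed by LiveBLAzer B/G FRET substrate for 2 h at room temperature.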

[8] = cAMP Responsive Elements (CRE) small molecule antagonists, cell-based qHTS assay (AID 1963591; active = well fitted inhibition curve with a large enough effect in the signal ratio in the repeat runs, not every such curve was filed as active; the % refers to the signal ratio)
How it was run: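 Antagonist mode: test compounds are co-incubated with the adenylyl cyclase activator NKH477 (0.25 uM final) on CRE-bla HEK293T cells for 3 h at 37 °C, followed by LiveBLAzer substrate loading.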

[9] = target: Beta-2 adrenergic receptor (Homo sapiens) (UniProt P07550); experiment: Adrenergic beta2 receptor (ADRB2) small molecule antagonists, cell-based qHTS assay (AID 1963592); also: nearly all actives have a fitted effect of over 50% in size; also: potency is read from the fitted curve at half-maximal effect
How it was run: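 Cells (CHO, stable ADRB2 overexpression) incubated 18-20hr at 37C; compounds added from DMSO; agonist mix (1nM isoproterenol, 100uM IBMX, 25uM Ro-20-1724) added; 0.5hr RT; d2-cAMP and anti-cAMP-cryptate added; 1hr RT; 665/615 nm read.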

[10] = target: Beta-2 adrenergic receptor (Homo sapiens) (UniProt P07550); experiment: Adrenergic beta2 receptor (ADRB2) small molecule agonists, cell-based qHTS assay (AID 1963593);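 also: CHO cells stably overexpressing human ADRB2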
How it was run: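 CHO cells stably over-expressing ADRB2 were plated overnight at 37C, then dosed with compounds plus a stimulation mix containing 100uM IBMX and 25uM Ro-20-1724 for 0.5hr at room temperature. cAMP was measured by HTRF competition, 1hr.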

[11] = target: D(2) dopamine receptor (Homo sapiens) (UniProt P14416); experiment: Dopamine D2 receptor (DRD2) small molecule agonists, cell-based qHTS assay (AID 1963594); also: nearly all actives have a fitted effect of over 35% in size
How it was run: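 cAMP accumulation in DRD2-HEK293 cells measured by HTRF after 1 h detection; compounds added 10 min before NKH477 (200nM […]) forskolin-analogue stimulation, 30 min at room temperature, with Ro20-1724 present at 0.1 mM final.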

[12] = target: D(2) dopamine receptor (Homo sapiens) (UniProt P14416); experiment: Dopamine D2 receptor (DRD2) small molecule antagonists, cell-based qHTS assay (AID 1963595; active = well fitted inhibition curve with a large enough effect in the signal ratio in the repeat runs, with a control signal flat; the % refers to the signal ratio; also: potency is read from the fitted curve at half-maximal effect)
How it was run: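 HTRF cAMP read-out at 665 and 620 nm emission (340 nm excitation). Antagonist mode: compounds were tested against 12 nM quinpirole in DRD2-HEK293 cells, with 200 nM NKH477 raising cAMP and 0.1 mM Ro20-1724 blocking its breakdown.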

[13] = p53 small molecule agonists, cell-based qHTS assay with human liver microsomes (AID 1963577)
How it was run: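 Cells carrying a p53-responsive bla reporter were rested 5 h (37 C, 5% CO2) before compound transfer. Human liver microsomes plus NADPH, 0.5 mg/mL final apiece, supplied metabolism during the 16 h 37 C exposure.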

[14] = p53 small molecule agonists, cell-based qHTS assay with rat liver microsomes (AID 1963578)
How it was run: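 Fluorescence from a beta-lactamase reporter under a p53 response element was measured after cells had been incubated 16 h at 37 C with test compound and rat liver microsomes plus NADPH (0.5 mg/mL final each).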

[15] = p53 small molecule agonists, cell-based qHTS assay: qHTS cell viability counter screen (AID 1963581); also: nearly all actives have a fitted effect of over 45% in size
How it was run: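 Cells: HCT-116 with p53 response element-driven beta-lactamase. Treatment: 16 h, 37 C, compounds in DMSO. Read: CellTiter-Glo luminescence after 30 min RT.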

[16] = p53 small molecule agonists, cell-based qHTS assay (AID 1963582; active = well fitted activation curve with a large enough effect in the signal ratio in the repeat runs, not every such curve was filed as active; the % refers to the signal ratio)
How it was run: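 Quantitative HTS in p53RE-bla cells: after a 5 h settling period, compounds delivered in DMSO were left on cells for 16 h at 37 C, and reporter induction was measured as fluorescence following 2 h substrate loading.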

[17] = target: 5-hydroxytryptamine receptor 2A (Homo sapiens) (UniProt P28223); experiment: 5-hydroxytryptamine receptor 2A (HTR2A) small molecule antagonists, cell-based qHTS assay (AID 1963586); also: nearly all actives have a fitted effect of over 45% in size; also: potency is read from the fitted curve at half-maximal effect
How it was run: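 Antagonist-mode intracellular calcium assay: DOI (4 nM) added after 5 min compound pre-incubation at room temperature to dye-loaded HTR2A-CHO cells. Fluorescence followed for 3 min, sampled every second.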

[18] = target: 5-hydroxytryptamine receptor 2A (Homo sapiens) (UniProt P28223); experiment: 5-hydroxytryptamine receptor 2A (HTR2A) small molecule agonists, cell-based qHTS assay (AID 1963587); also: nearly all actives have a fitted effect of over 30% in size
How it was run: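 Kinetic calcium-flux fluorescence (2 min, 1 sec intervals) after compound addition in agonist mode. HTR2A-CHO cells were cultured 18 h, then dye-loaded 1 h at 37 C.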

[19] = target: Muscarinic acetylcholine receptor M1 (Homo sapiens) (UniProt P11229); experiment: Cholinergic receptor muscarinic 1 (CHRM1) small molecule antagonists, cell-based qHTS assay (AID 1963588); also: nearly all actives have a fitted effect of over 40% in size; also: potency is read from the fitted curve at half-maximal effect
How it was run: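 CHRM1-CHO calcium-flux assay, antagonist mode. Cells were seeded 18 h, dye-loaded 1 h at 37 C and given compound for 5 min at RT, then acetylcholine was added at 50nM. FDSS fluorescence was read 3 min; 15 concentrations, three runs.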

[20] = target: Muscarinic acetylcholine receptor M1 (Homo sapiens) (UniProt P11229); experiment: Cholinergic receptor muscarinic 1 (CHRM1) small molecule agonists, cell-based qHTS assay (AID 1963589); also: nearly all actives have a fitted effect of over 35% in size
How it was run: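 Agonist-mode qHTS in CHO cells stably carrying human muscarinic M1. Intracellular calcium is tracked by fluorescence every second after compound transfer; each compound runs at 15 concentrations in three independent runs.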

Chain of 5-hydroxytryptamine receptor 2A (Homo sapiens) (P28223 whole entry, looked up): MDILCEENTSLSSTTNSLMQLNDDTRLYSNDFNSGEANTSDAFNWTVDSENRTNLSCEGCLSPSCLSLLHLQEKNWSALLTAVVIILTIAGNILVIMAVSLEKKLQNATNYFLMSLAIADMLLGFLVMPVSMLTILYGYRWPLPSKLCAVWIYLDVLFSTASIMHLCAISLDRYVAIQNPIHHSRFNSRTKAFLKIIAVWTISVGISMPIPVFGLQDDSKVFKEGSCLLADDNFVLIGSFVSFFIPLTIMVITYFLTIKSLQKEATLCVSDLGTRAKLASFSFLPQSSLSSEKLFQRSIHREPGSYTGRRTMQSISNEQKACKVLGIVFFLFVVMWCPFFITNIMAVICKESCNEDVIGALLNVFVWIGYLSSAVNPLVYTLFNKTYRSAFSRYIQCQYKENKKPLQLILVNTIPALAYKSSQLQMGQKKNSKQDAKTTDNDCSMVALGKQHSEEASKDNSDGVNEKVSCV
Chain of KiSS-1 receptor (Homo sapiens) (Q969F8 whole entry, looked up): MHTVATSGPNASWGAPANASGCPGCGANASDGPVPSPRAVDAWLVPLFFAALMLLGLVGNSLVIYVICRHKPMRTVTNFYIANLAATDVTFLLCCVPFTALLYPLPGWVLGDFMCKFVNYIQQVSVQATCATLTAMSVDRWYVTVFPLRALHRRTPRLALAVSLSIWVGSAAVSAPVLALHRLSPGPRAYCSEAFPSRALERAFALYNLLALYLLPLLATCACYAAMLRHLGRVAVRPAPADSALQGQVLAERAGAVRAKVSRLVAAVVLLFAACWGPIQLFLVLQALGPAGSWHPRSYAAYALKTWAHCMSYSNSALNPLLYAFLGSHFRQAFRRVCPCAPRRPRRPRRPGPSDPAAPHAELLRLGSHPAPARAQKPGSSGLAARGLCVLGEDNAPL
Chain of Beta-2 adrenergic receptor (Homo sapiens) (P07550 whole entry, looked up): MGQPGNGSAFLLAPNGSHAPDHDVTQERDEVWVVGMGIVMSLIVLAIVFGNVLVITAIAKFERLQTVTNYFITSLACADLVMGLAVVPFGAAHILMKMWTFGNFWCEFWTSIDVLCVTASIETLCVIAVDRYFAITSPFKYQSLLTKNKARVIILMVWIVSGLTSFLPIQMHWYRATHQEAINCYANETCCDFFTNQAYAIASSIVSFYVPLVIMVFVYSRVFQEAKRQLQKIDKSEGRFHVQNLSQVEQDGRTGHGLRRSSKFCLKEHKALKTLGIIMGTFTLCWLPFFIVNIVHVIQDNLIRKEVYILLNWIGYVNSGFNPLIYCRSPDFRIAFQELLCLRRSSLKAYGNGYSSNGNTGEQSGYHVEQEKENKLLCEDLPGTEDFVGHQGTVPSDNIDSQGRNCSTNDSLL
Chain of Gonadotropin-releasing hormone receptor (Homo sapiens) (P30968 whole entry, looked up): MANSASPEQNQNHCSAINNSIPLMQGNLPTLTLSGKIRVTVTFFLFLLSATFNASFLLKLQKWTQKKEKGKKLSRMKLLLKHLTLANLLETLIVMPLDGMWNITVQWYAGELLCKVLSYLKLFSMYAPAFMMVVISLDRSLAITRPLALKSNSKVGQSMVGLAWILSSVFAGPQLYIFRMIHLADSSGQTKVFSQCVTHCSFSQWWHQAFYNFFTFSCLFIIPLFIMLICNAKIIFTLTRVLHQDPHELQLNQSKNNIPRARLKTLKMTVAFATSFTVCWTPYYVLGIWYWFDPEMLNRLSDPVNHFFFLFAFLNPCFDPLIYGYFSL
Chain of D(2) dopamine receptor (Homo sapiens) (P14416 whole entry, looked up): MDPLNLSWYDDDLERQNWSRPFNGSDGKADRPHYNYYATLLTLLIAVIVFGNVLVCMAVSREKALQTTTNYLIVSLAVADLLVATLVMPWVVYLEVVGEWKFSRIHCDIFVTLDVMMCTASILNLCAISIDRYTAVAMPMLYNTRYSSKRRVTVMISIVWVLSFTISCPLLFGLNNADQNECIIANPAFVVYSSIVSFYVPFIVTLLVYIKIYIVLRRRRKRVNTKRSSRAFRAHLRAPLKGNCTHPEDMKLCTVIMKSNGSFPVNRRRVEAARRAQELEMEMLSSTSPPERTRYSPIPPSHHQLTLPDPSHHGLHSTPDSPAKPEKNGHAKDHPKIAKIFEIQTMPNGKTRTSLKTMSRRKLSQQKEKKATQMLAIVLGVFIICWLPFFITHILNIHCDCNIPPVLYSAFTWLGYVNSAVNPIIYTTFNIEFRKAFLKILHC
Chain of Muscarinic acetylcholine receptor M1 (Homo sapiens) (P11229 whole entry, looked up): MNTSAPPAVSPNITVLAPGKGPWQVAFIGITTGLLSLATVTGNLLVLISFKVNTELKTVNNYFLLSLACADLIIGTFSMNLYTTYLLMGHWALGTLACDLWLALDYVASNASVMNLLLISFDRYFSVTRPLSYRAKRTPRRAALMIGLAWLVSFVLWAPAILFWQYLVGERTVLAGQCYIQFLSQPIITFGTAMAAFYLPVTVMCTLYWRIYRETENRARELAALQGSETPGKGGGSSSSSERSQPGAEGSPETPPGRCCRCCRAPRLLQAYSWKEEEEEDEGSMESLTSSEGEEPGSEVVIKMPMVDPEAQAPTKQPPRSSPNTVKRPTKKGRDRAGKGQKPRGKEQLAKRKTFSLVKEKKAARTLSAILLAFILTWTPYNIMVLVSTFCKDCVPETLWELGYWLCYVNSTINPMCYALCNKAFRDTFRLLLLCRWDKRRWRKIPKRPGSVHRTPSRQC

| SMILES | Potency [1] | Potency [2] | Potency [3] | Potency [4] | Potency [5] | Potency [6] | Potency [7] | Potency [8] | Potency [9] | Potency [10] | Potency [11] | Potency [12] | Potency [13] | Potency [14] | Potency [15] | Potency [16] | Potency [17] | Potency [18] | Potency [19] | Potency [20] |
| --- | --- | --- | --- | --- | --- | --- | --- | --- | --- | --- | --- | --- | --- | --- | --- | --- | --- | --- | --- | --- |
| COC(=O)Nc1nc2ccc(S(=O)c3ccccc3)cc2[nH]1 (centres undefined) | inactive | inactive and 13.3 µM (active) | inactive | inactive | inactive | inactive | inactive | inactive | inactive | inactive | inactive | inactive |  |  |  |  |  |  |  |  |
| Cc1ccc(C(C)(C)C)cc1 | inactive | inactive | inactive | inactive | inactive | inactive | inactive | inactive | inactive | inactive | inactive | inactive | inactive | inactive | inactive | inactive | inactive | inactive | inactive | inactive |
| OCCNCCO | inactive | inactive | inactive | inactive |  | inactive | inactive | inactive | inactive |  | inactive | inactive |  |  |  |  | inactive | inactive | inactive | inactive |
| O=C(O)CNC(=O)c1ccc(CO)o1 | inactive | inactive | inactive | inactive | inactive | inactive | inactive | inactive | inactive | inactive | inactive | inactive | inactive | inactive | inactive | inactive | inactive | inactive | inactive | inactive |
| O=C(COc1ccc(Cl)cc1)N1CCN(Cc2ccc3c(c2)OCO3)CC1 | inactive | inactive | inactive | inactive | inactive | inactive | inactive | inactive | inactive |  | inactive | inactive |  |  |  |  | 29.8 µM (active) and inactive |  | 37.5 µM (active) and inactive | inactive |
| O=C(Cl)c1ccccc1[N+](=O)[O-] | inactive | inactive | inactive | inactive | inactive | inactive | inactive | inactive | inactive |  | inactive | inactive | inactive | inactive | inactive | inactive | inactive | inactive | inactive | inactive |
| CC(=O)/C=C/C1C(C)=CCCC1(C)C (centres undefined) | inactive | inactive | inactive | inactive | inactive |  | inactive |  | inactive | inactive | inactive | inactive |  |  | inactive |  |  | inactive | inactive | inactive |
| Cc1cc(OCCOCC[N+](C)(C)Cc2ccccc2)ccc1C(C)(C)CC(C)(C)C | 21.6 µM (active) and 7.5 µM (active) | inactive | 38.7 µM (active) | inactive | 36.1 µM (active) and inactive | inactive |  |  | inactive |  | inactive | 38.3 µM (active) |  |  |  |  |  |  | 2.96 µM (active) and 2.59 µM (active) | inactive |
| CC(C)(N=C=O)c1cccc(C(C)(C)N=C=O)c1 | inactive | inactive | inactive | inactive | inactive |  | inactive | inactive |  |  | inactive | inactive |  |  | inactive |  | inactive | inactive | inactive | inactive |
| C=CC(=O)O[C@H]1C[C@@H]2CC[C@@]1(C)C2(C)C | inactive | inactive | inactive | inactive | inactive | inactive | inactive | inactive | inactive | inactive | inactive | inactive | inactive | inactive | inactive | inactive | inactive | inactive | inactive | inactive |
| C1=Cc2ccccc2C1 | inactive | inactive | inactive | inactive | inactive | inactive | inactive | inactive | inactive |  | inactive | inactive | inactive | inactive | inactive | inactive | inactive | inactive | inactive | inactive |
| O=C(NCC1CCCCN1)c1cc(OCC(F)(F)F)ccc1OCC(F)(F)F (centres undefined) | inactive | inactive | inactive | inactive |  |  | inactive | inactive | inactive |  | inactive | inactive |  |  | inactive | inactive | inactive | inactive | inactive | inactive |
| CCOC(=O)N1CCC(=C2c3ccc(Cl)cc3CCc3cccnc32)CC1 | 68.6 µM (active) and 26.6 µM (active) | inactive | inactive | inactive |  |  |  | inactive | 54.5 µM (active) |  | inactive | inactive |  |  | inactive |  |  |  |  |  |
| CCCO | inactive | inactive | inactive | inactive | inactive | inactive | inactive | inactive | inactive | inactive | inactive | inactive | inactive | inactive | inactive | inactive | inactive | inactive | inactive | inactive |
| C=C1C[C@]23C[C@@]1(O)CC[C@H]2[C@@]12C=C[C@H](O)[C@@](C)(C(=O)O1)[C@H]2[C@@H]3C(=O)O | inactive | inactive | inactive | inactive |  | inactive | inactive | inactive | inactive |  | inactive | inactive |  |  | inactive |  | inactive |  | inactive | inactive |
| O=C(O)c1ccccc1S | inactive | inactive | inactive | inactive | inactive | inactive | inactive | inactive | inactive |  | inactive | inactive | inactive | inactive | inactive | inactive | inactive | inactive | inactive | inactive |

— PubChem BioAssay (Tox21)
